# Screening results deposited in PubChem by several laboratories.
# Compounds with a hit are over-represented: about 0.82% of the library has one in this group of screens.
# BioA inh = inhibitors of Mycobacterium tuberculosis BioA enzyme; AID 602481; purified M. tuberculosis BioA enzyme, plate reader; inhibition, % at 9.99 µM; 360,000 compounds, 0.096% hits; in the data active = inhibition above about 40%
# Rv3671c protease = inhibitors of M. tuberculosis serine protease Rv3671c; inhibition, % at 5.96 µM; 320,000 compounds, 0.048% hits; AID 2606; P9WHR9; in the data active = inhibition above about 38%;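 note: extracellular domain of Rv3671c used as enzyme; 0% = enzyme with DMSO and 100% = no enzyme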
# FadD28 FP inh = blocks FadD28 binding to the bisubstrate probe; fluorescence polarization; inhibition, % at 12.5 µM; 360,000 compounds, 0.22% hits; AID 588549; in the data active = inhibition above about 8.5%, passing the limit was not always enough
# RecA splice inh = inhibitors of M. tuberculosis RecA intein splicing; cell-free RecA intein splicing, fluorescence; inhibition, % (test concentration not listed); 290,000 compounds, 0.75% hits; AID 2221; in the data active = inhibition above about 30%;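 note: 0% = vehicle wells and 100% = reference inhibitor control wells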
# UGM FP inh = inhibitors of M. tuberculosis UDP-galactopyranose mutase; inhibition, % at 10 µM; purified UGM, fluorescence polarization probe displacement; 320,000 compounds, 0.06% hits; in the data active = inhibition above about 10%, passing the limit was not always enough
# Target sequence (P9WIQ1 whole entry, looked up): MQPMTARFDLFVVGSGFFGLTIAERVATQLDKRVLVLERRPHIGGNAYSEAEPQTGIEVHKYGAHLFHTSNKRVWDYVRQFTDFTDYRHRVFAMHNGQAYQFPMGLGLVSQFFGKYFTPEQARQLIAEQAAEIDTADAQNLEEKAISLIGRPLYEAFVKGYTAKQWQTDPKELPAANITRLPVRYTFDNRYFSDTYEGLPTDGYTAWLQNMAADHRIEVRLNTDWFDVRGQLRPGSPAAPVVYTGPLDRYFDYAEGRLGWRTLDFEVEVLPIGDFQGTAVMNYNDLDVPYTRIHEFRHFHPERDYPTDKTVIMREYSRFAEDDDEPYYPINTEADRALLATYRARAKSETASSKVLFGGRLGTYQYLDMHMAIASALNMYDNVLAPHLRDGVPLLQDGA
# Y pestis TopoI = Y. pestis Topo-I inhibition via cleavage products; Y. pestis Topo-I cleavage product accumulation, plate reader; activity, % at 10 µM; 360,000 compounds, 0.064% hits; AID 504884; in the data active = activity above about 50%, passing the limit was not always enough
# GFP chromo cs = counter-screen GFP chromophore formation inhibition; shares compounds with RecA splice inh; cell-free GFP chromophore formation, fluorescence; EC50, µM; 2,100 compounds, 83% hits; AID 434968; call rule not given here
# Starred values were filed as active, the others as inactive; ? = inconclusive; . = no result given.
SMILES,BioA inh,Rv3671c protease,FadD28 FP inh,RecA splice inh,UGM FP inh,Y pestis TopoI,others
C=CCc1cccc(C=Nc2c[nH]c(=O)[nH]c2=O)c1O,-2,-11,2,.,4,-3,GFP chromo cs=>38
Cc1ccc(Cc2c(C)nc3nc(SCC(=O)NCCCN4CCCCCC4)nn3c2C)cc1,.,-8,.,.,1,.,
Fc1ccc(Nc2nc(NCc3ccco3)c3ccccc3n2)cc1,3,3,-14,49*,1,-17,GFP chromo cs=18*
Cc1nnc(N/N=C/c2ccc(-c3ccccc3F)o2)n1N,.,-49,-1,2,2,-1,
CN(C)c1ncc(S(=O)(=O)c2ccc(Cl)cc2)c(-c2ccccc2)n1,-4,5,-4,5,-1,10,
CO[C@H]1CN(C)C(=O)c2ccc(NC(=O)Nc3cccc(F)c3)cc2OC[C@H](C)NC[C@H]1C,14,.,.,.,.,.,
Cc1cc(Nc2ccc(F)cc2)c2ccccc2n1,8,.,-1,.,.,2,
COc1ccc(C(C(=O)NC2CCCCC2)N(C(=O)CCl)c2ccc(Cl)cc2)cc1 (centres undefined),-1,-4,-2,67*,-1,2,GFP chromo cs=?
CC1=NN(c2nc(-c3ccccc3)cs2)C(=O)C1,-2,6,16*,66*,2,-15,GFP chromo cs=8.5*
Nc1c(N2CCCC2)cc(Cl)c2nonc12,.,-37,0,70*,0,6,GFP chromo cs=5.1*
CC(=O)N(c1ccccc1)C(C)c1nc(C#N)c(C#N)nc1C (centres undefined),0,3,-2,62*,-1,-4,GFP chromo cs=38*
Cc1[nH][nH]c(=O)c1C(c1ccc(N(C)C)c(Br)c1)c1c(C)[nH][nH]c1=O,.,-8,0,97*,5,6,GFP chromo cs=0.47*
COc1cc2c3cc1Oc1cc(ccc1O)C[C@@H]1c4c(cc(OC)c(O)c4Oc4ccc(cc4)C[C@H]3N(C)CC2)CCN1C,1,6,-2,-3,2,-1,
CO[C@H]1CC[C@@H]2CCN(C)C(=O)[C@H](C)N(C)C(=O)c3cc(C#N)ccc3OC[C@@H]1O2,-3,.,.,.,.,.,
COc1ccc(/C=C/C(=O)c2ccc(O)cc2)cc1COc1ccc(F)cc1,-2,-72,-3,36*,1,-1,GFP chromo cs=>38
C[C@H]1CN([C@@H](C)CO)C(=O)c2cc(NC(=O)Nc3ccccc3)ccc2O[C@@H]1CN(C)S(=O)(=O)c1ccc(Cl)cc1,0,.,.,.,.,.,
Cc1ccc(S(=O)(=O)c2cc3ccccc3oc2=O)cc1,.,1,-1,-2,-1,7,
CCc1ccc(S(=O)(=O)Nc2cc(SCC(=O)O)c(O)c3ccccc23)cc1,.,-114,1,94*,1,-5,GFP chromo cs=0.7*
Cc1ccc(S(=O)(=O)Nc2ccc3c(c2)C(=O)N([C@H](C)CO)C[C@@H](C)[C@H](CN(C)C(=O)Nc2ccc(F)cc2)OCCCC[C@@H](C)O3)cc1,-3,.,.,.,.,.,
CC(=O)N(C1CC(C)C(C#N)(C#N)C1(C#N)C#N)N(C)C (centres undefined),.,1,1,81*,1,6,GFP chromo cs=19*
COc1cc(-n2nc(C)c3c2OC(N)=C(C#N)C3c2ccccc2)c(Cl)c(Br)c1O (centres undefined),5,-5,5,72*,3,-8,GFP chromo cs=20*
CC(C)NC(=O)N(C)C[C@@H]1Oc2ccc(NS(C)(=O)=O)cc2CC(=O)N([C@H](C)CO)C[C@H]1C,0,.,.,.,.,.,
COc1ccccc1CNC(=O)C[C@@H]1C[C@H]2c3cc(NC(=O)c4ccc5c(c4)OCO5)ccc3O[C@H]2[C@H](CO)O1,0,.,.,.,.,.,
O=C(C[C@@H]1CC[C@@H]2[C@H](COC[C@H](O)CN2Cc2nccs2)O1)NCc1ccccc1F,-1,.,.,.,.,.,
Cc1cc(C)c2c(c1)-c1c(ssc1=S)C(C)(C)N2C(=O)CSc1nncn1C,1,4,-2,46*,1,29,GFP chromo cs=9.8*
COCc1[nH]nc2c1C(c1cc(OC)c(O)c(OC)c1)C(C#N)=C(N)O2 (centres undefined),.,-2,0,-4,-3,-8,
CC1=NN(c2ccc(S(=O)(=O)O)cc2Cl)C(=O)C1,.,-3,0,82*,0,-1,GFP chromo cs=30*
Cc1ccc(C)c(NC(=O)CSc2n[nH]c(-c3ccccn3)n2)c1,.,6,.,51*,2,-2,GFP chromo cs=>38
